Results published in PubChem BioAssay (EPA / NIEHS).
Calls of active or inactive are those of the source. Rule for the calls: active = hit-call score of the fitted dose curve at least 0.9, where 1 is the maximum; inactive = score below 0.9.

test: CCTE_Harrill_HTTr_Viability_MCF7: CCTE's 6-hour Cell Viability Assessment for the High-Throughput Transcriptomics (HTTr) Platform, in MCF-7 cells cultured in DMEM + 10% fetal bovine serum, Harrill Lab (AID 2284010)
Excerpt: This is a cell-based assay that evaluates cell viability using high content imaging to evaluate membrane integrity using propidium iodide dye exclusion in a 384 well format.One of seven assay components measured from the CCTE_Harrill_HTTr_Viability assay. This was part of a full screening experiment. This is a cell-based assay that evaluates cell viability in MCF-7 cells cultured in DMEM + 10% fetal bovine serum. High content imaging is used to evaluate membrane integrity using propidium iodide dye exclusion. Measurements are taken at 6 hours after chemical dosing in 384-well format.The assay component endpoint CCTE_Harrill_HTTr_Viability_MCF7 was analyzed with bidirectional fitting relation to DMSO as the negative control and baseline of activity. Using a type of viability reporter, gain-of-signal activity can be used to evaluate membrane integrity using propidium iodide dye exclusion to understand changes in cytotoxicity. To generalize the intended target to other relatable targets, this assay endpoint is annotated to cell cycle, where the subfamily is cytotoxicity.
Chemicals were tested in MCF7 cells in an eight point dilution series with a six hour exposure duration.

Structure (SMILES)	outcome	AC50
CC(=O)CC(C)(C)O	inactive	
c1ccc2c(c1)ccc1ccccc12	inactive	
NC(=O)N1C(=O)C(C(=O)c2cc(Cl)cs2)c2cc(F)c(Cl)cc21 (stereo not given)	inactive	
C[C@@H]1C[C@H]2[C@@H]3CCC4=CC(=O)C=C[C@]4(C)[C@@]3(F)[C@@H](O)C[C@]2(C)[C@@]1(O)C(=O)COP(=O)(O)O	inactive	
CCc1nn(C2CCCCC2)c2cc(C3(C#N)CCC(C(=O)O)CC3)ccc12 (stereo not given)	inactive	
O=C(O)c1ccccc1C(c1ccc(O)cc1)c1ccc(O)cc1	inactive	
CCOC(=O)CC(O)(CC(=O)OCC)C(=O)OCC	inactive	
CC(C)(C)CC(C)(C)c1ccc(O)c(-n2nc3ccccc3n2)c1	inactive	
Cc1cc(C)c(O)c(C)c1	inactive	
CC(O)C(=O)O (stereo not given)	inactive	
OC1CCC(C2CCCCC2)CC1 (stereo not given)	inactive	
Cc1oc(-c2ccccc2)nc1CCOc1ccc(C[C@H](Nc2ccccc2C(=O)c2ccccc2)C(=O)O)cc1	inactive	
CCCCCCCCCCCCN1CCCC1=O	inactive	
OCCC(F)(F)C(F)(F)C(F)(F)C(F)(F)C(F)(F)C(F)(F)C(F)(F)C(F)(F)F	inactive	
CCCCCCC(=O)O	inactive	
Oc1cc2ccccc2c2ccccc12		9.92 µM (active)
CC(=O)NC1(c2cccc(F)c2)CCN(CC[C@@]2(c3ccc(Cl)c(Cl)c3)CN(c3ccccc3)C(=O)CO2)CC1	inactive	
Oc1cccc(O)c1	inactive	
O=c1c(-c2ccc(O)cc2)coc2cc(O)ccc12	inactive	
CCCCC(CC)COC(=O)CCCCC(=O)OCC(CC)CCCC (stereo not given)	inactive	

Structure (SMILES)	outcome	AC50
COCC(C)OCC(C)O (stereo not given)	inactive	
C#C[C@]1(O)CC[C@H]2[C@@H]3CCC4=CC(=O)CC[C@@H]4[C@H]3CC[C@@]21C	inactive	
CCCCCCCCC(=O)O	inactive	
N#C[C@@H]1CC(F)(F)CN1C(=O)CNC1CC2CCC(C1)N2c1ncccn1 (stereo not given in full)	inactive	
CCCCCCCCCCCCc1ccccc1S(=O)(=O)O	inactive	
CC1=C(/C=C/C(C)=C/C=C/C(C)=C/C(=O)O)C(C)(C)CCC1	inactive	
CN1CCN(c2ccccc2/C=C2\SCCN(c3ccc(Cl)c(Cl)c3)C2=O)CC1		73.7 µM (active)
CCCOC(=O)c1ccc(O)cc1	inactive	
OCCC(F)(F)C(F)(F)C(F)(F)C(F)(F)C(F)(F)C(F)(F)F	inactive	
OC1CCCCC1	inactive	
CCCCCCCC(=O)O	inactive	
O=C1OC2(c3ccccc31)c1cc(Br)c(O)c(Br)c1Oc1c2cc(Br)c(O)c1Br	inactive	
CC(O)CO (stereo not given)	inactive	
c1ccc2c(c1)Cc1ccccc1-2	inactive	
COc1cc(CCC(=O)CC(=O)CCc2ccc(O)c(OC)c2)ccc1O	inactive	
O=C(O)Cc1cc(I)c(Oc2cc(I)c(O)c(I)c2)c(I)c1	inactive	
CCN(CC)CCNc1ccc(CNC=O)c2sc3ccc(OC)cc3c(=O)c12	inactive	
ClC1=C(Cl)C(Cl)(Cl)C(Cl)=C1Cl	inactive	
Nc1cccc2c(N)cccc12	inactive	
CC[C@H](c1ccc(O)cc1)[C@@H](CC)c1ccc(O)cc1	inactive	
